Shown are actives, neighbours in structure and some others; about 5.7% of the full set was active somewhere.
hgDAF-12 ag – H. glycines DAF-12 receptor agonists, primary screen, cell-based, luminescence, HEK293, GAL4 fusion, UAS-luciferase; HEK293 GAL4-hgDAF12 UAS-luciferase reporter, agonist luminescence; normalized to butyrate control; activation, % at 6.8 µM; actives 1.8% (n = 370,000);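 active = activation above a cutoff set at the mean of all screened compounds plus 3 SD, cut at about 10% in these data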
hcDAF-12 act – H. contortus DAF-12 nuclear receptor activators, primary screen, cell-based, luminescence, HEK293, lit1-tk-luc reporter; actives 1.4% (n = 370,000); HEK293 hcDAF-12 lit1-tk-luc reporter; 0% DMSO, 100% Δ7-dafachronic acid; AID 652067, 2013; activation, % at 6.8 µM;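 active = activation above the mean of all tested compounds plus 3 SD, cut at about 5.5% in these data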
AHR act – AHR activators, primary screen, cell-based, luminescence, luciferase reporter, human | Aryl hydrocarbon receptor (Homo sapiens), P35869 | AHR-responsive luciferase reporter cells | activation, % at 5 µM | actives 2.5% (n = 320,000) | AID 2796, 2010; in the data active = activation above about 47%
DAX1 inh-1 – DAX1 (NR0B1) inhibitors on StAR promoter, primary screen, cell-based, luminescence, SF-1 (NR5A1), full-length DAX-1. inhibition, % at 6.8 µM. HEK293T StAR-luciferase reporter, SF-1/DAX-1 repression relief. actives 1.1% (n = 370,000). AID 652010, 2013;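 active = inhibition above the mean over all tested compounds plus 3 SD, cut at about 3.6% in these data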;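 note: higher inhibition means more luminescence from relief of DAX-1 repression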
ssDAF12 agonist – S. stercoralis DAF-12 nuclear receptor activators, primary screen, cell-based, luminescence, HEK293, GRIP1 co-expression, lit1-tk-luc. HEK293 ssDAF-12/GRIP1 lit1-tk-luc reporter; % of 3 µM dafachronic acid response. activation, % at 6.8 µM. actives 1% (n = 370,000). AID 652126, 2013;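 active = activation above the mean over all tested compounds plus 3 SD, cut at about 0.9% in these data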
DAX1 inh-2 – DAX1 (NR0B1) inhibitors, primary screen, cell-based, HEK293, Gal4-DAX1, luciferase luminescence. Nuclear receptor subfamily 0 group B member 1 (Homo sapiens), P51843. HEK293 Gal4-DAX1 luciferase reporter. inhibition, % at 6.75 µM. actives 0.99% (n = 340,000). AID 504766, 2011;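 active = inhibition above the mean over all tested compounds plus 3 SD, cut at about 4.2% in these data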;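 note: inhibition shows as a rise in luminescence from relieved DAX1 repression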
Target sequence (P51843 207-470 limits assumed): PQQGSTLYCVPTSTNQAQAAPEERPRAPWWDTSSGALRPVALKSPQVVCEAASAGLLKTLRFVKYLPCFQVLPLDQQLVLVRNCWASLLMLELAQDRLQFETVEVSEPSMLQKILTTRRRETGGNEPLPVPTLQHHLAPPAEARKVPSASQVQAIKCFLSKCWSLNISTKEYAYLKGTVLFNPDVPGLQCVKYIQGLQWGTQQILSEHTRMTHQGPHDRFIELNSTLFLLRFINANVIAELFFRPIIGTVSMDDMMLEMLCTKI
AHR act cf – AHR activators, confirmation, cell-based, luminescence, luciferase reporter, human; shares compounds with AHR act; human cells, AHR-responsive luciferase reporter; activation, % at 9 µM; actives 87% (n = 2,300); in the data active = activation above about 49%;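 note: HepG2 hepatoma cells carrying a DRE-driven firefly luciferase reporter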
PXR counter – human PXR activators, counter-screen for AHR activator project, cell-based, luciferase luminescence. shares compounds with AHR act. cell-based PXR reporter. activation, % at 11.6 µM. actives 88% (n = 2,300). AID 434939, 2010; in the data active = activation above about 11%;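 note: human hepatoma DPX-2 cells expressing full-length human PXR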
DAX1 conf – DAX1 (NR0B1) inhibitors relieving SF-1 repression, confirmation, cell-based, luminescence, HEK293T, full-length DAX-1, SF-1 activated StAR promoter. shares compounds with DAX1 inh-1. HEK293T StAR-promoter luciferase reporter, SF-1/DAX-1 repression. inhibition, % at 6.8 µM. actives 87% (n = 2,400). AID 652134, 2013;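 active = inhibition above the average of every tested compound plus 3 SD, cut at about 3.8% in these data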
SF1 AF2mut Luc – StAR reporter signal changes without DAX1, counter-screen for DAX1 inhibitor project, cell-based, luminescence, AF-2 mutant SF-1, transactivation; actives 78% (n = 2,400); shares compounds with DAX1 inh-1; HEK293 StAR-luciferase, SF-1 AF2 mutant; inhibition, % at 6.8 µM;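 active = inhibition above the mean of all tested compounds plus 3 SD, cut at about 3% in these data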
LXRb hcDAF ctr – LXR agonists, Gal4 luciferase reporter, confirmation, counter-screen for hcDAF-12 agonist project, cell-based, luminescence, HEK293, H. contortus campaign; 3,400 tested, under 10 active; shares compounds with hcDAF-12 act; HEK293 Gal4-LXR tk-luc reporter, 24 h; normalized: DMSO 0%, positive control 100%; activation, % at 6.8 µM;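 active = mean percent activation of the reporter above a cutoff set as the average over tested compounds plus their standard deviation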
hcDAF12 conf – H. contortus DAF-12 receptor agonists, confirmation, cell-based, luminescence, HEK293, lit1-tk-luc, triplicate; shares compounds with hcDAF-12 act; actives 61% (n = 3,400); activation, % at 6.8 µM; HEK293 hcDAF-12 lit1-tk-luc reporter; % of Δ7-dafachronic acid response; AID 743032, 2013;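 active = mean activation across triplicate tests above the threshold derived from the earlier primary screen, cut at about 5.5% in these data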
A number is an active result; . = inactive; / = no result given; ! = a repeat was not active.

SMILES	hgDAF-12 ag	hcDAF-12 act	AHR act	DAX1 inh-1	ssDAF12 agonist	DAX1 inh-2	others
COc1ccc(P2(=O)Nc3ccccc3N2)cc1	.	8.0	.	.	1.4	.	LXRb hcDAF ctr=.;hcDAF12 conf=.
CCN1C(=O)N(CC)C(=O)C2(Cc3ccccc3N3CCN(c4ccccc4)CC32)C1=O (centres undefined)	.	8.7	.	.	.	/	LXRb hcDAF ctr=.;hcDAF12 conf=.
COc1ccc(NP2(=O)NCCCN2)cc1	.	.	/	.	.	.
O=C(c1cc2cc(Cl)ccc2[nH]1)N1CCC2(CC1)OCCO2	.	6.4	.	4.6	.	.	DAX1 conf=.;SF1 AF2mut Luc=3.8
C=CC1CN2CCC1CC2C(OC(C)=O)c1ccnc2ccc(OC)cc12 (centres undefined)	.	.	.	.	.	.
COc1ccc(C(=O)C2CCCN(CCc3ccccc3)C2)cc1OC (centres undefined)	.	.	/	6.3	.	/	DAX1 conf=6.0;SF1 AF2mut Luc=3.7
COC(=O)C1=C(c2ccc(Cl)c(C(F)(F)F)c2)C[C@@H]2CC[C@H]1N2C(=O)NCc1ccco1	.	.	.	.	.	.
CCOC(=O)c1c(C)n(CCOC)c2ccc(O)cc12	.	.	91.7	.	.	.	AHR act cf=79.7;PXR counter=19.0
Cc1ccc2cc(C=C(C#N)C#N)c(Cl)nc2c1	.	.	87.9	.	1.4	.	AHR act cf=.;PXR counter=20.8
NNCc1ccccc1	.	.	/	5.0!	.	.	DAX1 conf=.;SF1 AF2mut Luc=2.9
Cc1cccc(N=Nc2ccc(N(C)C)cc2)c1	12.8	8.7	.	.	1.0	.	LXRb hcDAF ctr=.;hcDAF12 conf=.
CC(N)Cc1c[nH]c2ccc(OCc3cccs3)cc12 (centres undefined)	.	.	80.3	.	.	.	AHR act cf=50.5;PXR counter=11.1
CN1CCC(N(C)c2ccc(C(N)=O)cc2[N+](=O)[O-])CC1	.	.	.	.	.	.
O=C1C(=O)N(c2ccccc2)P(=O)(N(CCCl)CCCl)N1c1ccccc1	12.1	.	/	8.1	.	.	DAX1 conf=6.2;SF1 AF2mut Luc=3.0
CN(C)C(Cc1ccccc1)C(=O)c1c[nH]c2ccccc12 (centres undefined)	.	6.8	.	.	.	.	LXRb hcDAF ctr=.;hcDAF12 conf=.
O=c1[nH]c2ccccc2n1C1CCN(C(c2cc3ccccc3o2)c2nnnn2-c2ccc3c(c2)OCCO3)CC1 (centres undefined)	.	.	/	.	.	/
C/C(=N\NC(=O)c1ccccc1)c1c(O)n(C2CCCCC2)c(=O)[nH]c1=O	.	.	.	6.0	.	.	DAX1 conf=.;SF1 AF2mut Luc=.
CNC(=O)Oc1cccc(-c2cn3cc(Cl)ccc3n2)c1	13.1	15.4	95.7	5.8	2.5	.	AHR act cf=.;PXR counter=12.5;DAX1 conf=14.0;SF1 AF2mut Luc=5.1;LXRb hcDAF ctr=.;hcDAF12 conf=16.4
CN1CC=C(/C=C/c2ccc(-c3ccccc3)cc2)CC1	/	/	.	/	/	/
c1ccc(-c2nc3ccccc3nc2-c2ccc(CN3CCC(n4nnc5ccccc54)CC3)cc2)cc1	.	.	/	.	.	/
Cc1ccc2nc3c(cc2c1)CC1(C(=O)N(C)C(=O)N(C)C1=O)C1COCCN31 (centres undefined)	.	.	.	.	.	.
CCOP(=S)(NN(Cc1ccccc1)C(=O)c1ccccc1)OCC	.	.	.	.	.	.
C/C(=N\NC(=O)c1ccccc1O)c1c(O)n(C2CCCCC2)c(=O)[nH]c1=O	.	.	.	.	.	.
C=C1[C@@H](C)C2[C@H](Cc3ccccc3)NC(=O)[C@]23[C@H](OC(C)=O)/C=C/[C@@](C)(O)C(=O)[C@@H](C)C/C=C/[C@H]3[C@@H]1O (some centres undefined)	.	.	/	13.1	.	/	DAX1 conf=17.2;SF1 AF2mut Luc=.
CC(C)OC(=O)Nc1ccc(N=C(N)N[N+](=O)[O-])cc1	.	.	.	.	.	.
SMILES	hgDAF-12 ag	hcDAF-12 act	AHR act	DAX1 inh-1	ssDAF12 agonist	DAX1 inh-2	others
Cc1ccc(-n2c(O)c(C=Nc3ccc(Br)cn3)c(=O)[nH]c2=O)cc1	.	.	.	.	.	.
C=CCn1c(O)c(/C=C2\C=Nc3ccccc32)c(=O)[nH]c1=O	.	6.7	.	.	.	/	LXRb hcDAF ctr=.;hcDAF12 conf=.
Cc1ccc2nc3c(cc2c1)CC1(C(=O)N(C)C(=O)N(C)C1=O)C1CCCCN31 (centres undefined)	.	.	85.2	.	.	.	AHR act cf=78.3;PXR counter=71.8
O=C(c1cc2cc3ccc(Cl)cc3nc2o1)N1CCC2(CC1)OCCO2	.	.	.	.	.	.
O=C(/C=C/c1ccc(Br)cc1)NC(=S)N1C[C@H]2C[C@H](C1)c1cccc(=O)n1C2	.	.	.	.	.	.
COC(=O)C1(F)C(=O)NC(=O)NC1O (centres undefined)	.	.	/	.	.	/
